Reference: PubChem BioAssay (NCATS)
Where “and” joins values, the source holds several entries; their conditions need not be identical. Identical values can stand only once. Records with an inconclusive call do not appear. A number with no mark means an inactive call. Calls of active or inactive are those of the source. Calls follow the shape of the dose curve; as a rule, active = well fitted curve in the direction sought with a large enough effect; inconclusive = small, poorly fitted or top-dose-only effect, or another doubt; inactive = no such curve, though single readings can be large; an effect the other way counts as inactive or inconclusive.

Experiments:
[1] = Quantitative highthroughput screen to assess conditional lethalithy of P12 Ichikawa cells grown in Human Plasma-Like Medium with dialyzed fetal bovine serum (HPLM+ds) (AID 1963879); conditions: Potency: viability; also: nearly all actives have a fitted effect of over 35% in size; as to viability: series mostly up to about 46 µM
How it was run: (§1)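 Each medium arm—HPLM with 10% dialyzed FBS, or RPMI1640 with 5 mM glucose and 10% untreated or dialyzed FBS—was screened against an 11-point, 3-fold compound titration for 48 h at 37 °C, with CellTiter-Glo luminescence as endpoint.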

[2] = Quantitative highthroughput screen to assess conditional lethalithy of P12 Ichikawa cells grown in RPMI1640 with dialyzed fetal bovine serum (RPMI+ds) (AID 1963880); conditions: Potency: P12-Ichikawa viability; also: nearly all actives have a fitted effect of over 35% in size;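 as to viability: 100% = DMSO wells and 0% = empty wells on each plate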
How it was run: as §1

[3] = Quantitative highthroughput screen to assess conditional lethalithy of SEM cells grown in Human Plasma-Like Medium with dialyzed fetal bovine serum (HPLM+ds) (AID 1963882); also: nearly all actives have a fitted effect of over 35% in size; as to viability: series mostly up to about 46 µM
How it was run: as §1

[4] = Quantitative highthroughput screen to assess conditional lethalithy of SEM cells grown in RPMI1640 with unreated serum (RPMI+s) (AID 1963883); also: nearly all actives have a fitted effect of over 35% in size;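 as to viability: 100% = DMSO wells and 0% = empty wells without cells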
How it was run: as §1

[5] = Quantitative highthroughput screen to assess conditional lethalithy of SEM cells grown in RPMI1640 with dialyzed fetal bovine serum (RPMI+ds) (AID 1963884); also: nearly all actives have a fitted effect of over 35% in size;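 as to viability: series mostly up to about 46 µM; 100% = DMSO control wells and 0% = empty wells without cells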
How it was run: as §1

[6] = Cellular viability qHTS for adrenocortical cancer (ACC) cell line NCI-H295R (AID 1963990); also: nearly all actives have a fitted effect of over 60% in size
How it was run: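 Readout: CellTiter-Glo luminescence, 20 min RT. Exposure: 48 h, 37C/5% CO2. Cells: NCI-H295R, ITS-DMEM serum-free. Range: up to 46 uM. Analysis: 4PL fit, IC50 plus efficacy.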

[7] = Quantitative highthroughput screen to assess conditional lethalithy of P12 Ichikawa cells grown in RPMI1640 with untreated serum (RPMI+s) (AID 1963881); conditions: Potency: viability; also: nearly all actives have a fitted effect of over 35% in size;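 as to viability: series mostly up to about 46 µM; 100% = DMSO wells and 0% = empty wells without cells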
How it was run: as §1

[8] = Cellular viability qHTS for adrenocortical cancer (ACC) cell line SW-13 (AID 1963989); conditions: SW-13 ACC cells viability, CellTiter-Glo, 48 h; activity (max response): active compounds read low; also: nearly all actives have a fitted effect of over 65% in size;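 as to activity (max response): cells grown in serum-free medium with ITS supplement; % is scaled to controls: 0 for no effect and ±100 for the full control effect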
How it was run: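 Compound titrations (up to 46 uM final, in DMSO) were applied to SW-13 cells for 48 h at 37C/5% CO2. Reading used CellTiter-Glo after 20 min at room temperature; fitted curves yielded IC50 and efficacy.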
Potency is read from the fitted curve at half-maximal effect.

With `Cc1cc(N2CCOCC2)cc2[nH]c(-c3c(NC[C@@H](O)c4cccc(Cl)c4)cc[nH]c3=O)nc12` the Potency [1] was “inactive”, the Potency [2] was “inactive” and the Potency [3] was 1480 nM (active). The Potency [4] was 1660 nM (active), the Potency [5] was 1870 nM (active) and the Potency [6] was 5.01 µM (active).

In the case of `CNC(=O)c1cccc(-c2ccc3c(N4CCOC[C@H]4C)nc(N4CCOC[C@H]4C)nc3n2)c1`, the Potency [1] is reported as 74.3 nM (active), the Potency [3] is reported as 264 nM (active) and the Potency [4] is reported as 2640 nM (active). For the same molecule, the Potency [5] was 469 nM (active).

In the case of `Cc1cnn(C)c1C(=O)Nc1cc(Nc2ccc3c(C=Cc4ccccn4)n[nH]c3c2)ccc1F`, the Potency [1] is reported as 20900 nM (active), the Potency [3] is reported as 2960 nM (active) and the Potency [4] is reported as 3720 nM (active). For the same molecule, the Potency [5] was 2640 nM (active).

For `CO[C@H]1O[C@@H]2O[C@@]3(C)CC[C@@H]4[C@@H](C)CC[C@@H]([C@H]1C)[C@@]24OO3`, the Potency [2] was 14800 nM (active), the Potency [7] was 16600 nM (active) and the Potency [3] was “inactive”.

For `COc1cc(C(=O)NS(=O)(=O)c2ccccc2C)ccc1Cc1cn(C)c2ccc(NC(=O)OC3CCCC3)cc12`, the Potency [1] was “inactive”, the Potency [3] was 20900 nM (active) and the Potency [6] was 28.2 µM (active).

In the case of `COc1cc2c(cc1OC)[C@@H]1Cc3ccc(OC)c(OC)c3CN1CC2`, the Potency [1] is reported as “inactive”, the Potency [2] is reported as “inactive” and the Potency [7] is reported as “inactive”. For the same molecule, the Potency [4] was “inactive” and the Potency [5] was “inactive”.

With `C[C@H]1COc2c(N3CCN(C)CC3)c(F)cc3c(=O)c(C(=O)O)cn1c23` the Potency [1] was 8330 nM (active), the Potency [7] was 4180 nM (active) and the Potency [4] was 13200 nM (active). For the same molecule, the Potency [5] was 1320 nM (active), the activity (max response) [8] was 6.21% and the Potency [6] was “inactive”.

With `Cc1csc(-c2nnc(Nc3ccc(Oc4ncccc4-c4ccnc(N)n4)cc3)c3ccccc23)c1` the Potency [1] was 10.5 nM (active), the Potency [4] was 16.6 nM (active) and the activity (max response) [8] was -17.7%. The Potency [6] was “inactive”.

For `N#CC(=C(N)Sc1ccc(N)cc1)c1ccccc1C(F)(F)F`, the Potency [2] was “inactive” and the Potency [7] was 2960 nM (active).

In the case of `CNc1nc(-c2ccc3c(N)n[nH]c3c2)cc(N2C[C@@H](C(=O)NC3CCCCC3)CC[C@@H]2C)n1`, the Potency [1] is reported as 23500 nM (active), the Potency [7] is reported as 16600 nM (active) and the Potency [3] is reported as 16600 nM (active). For the same molecule, the Potency [4] was 16600 nM (active) and the Potency [5] was 18700 nM (active).

With `COC(=O)C=CC(=O)OC` the Potency [1] was 935 nM (active), the Potency [2] was 1480 nM (active) and the Potency [7] was 2640 nM (active). The Potency [4] was 1320 nM (active) and the Potency [5] was 2640 nM (active).

With `Cc1onc(-c2ccccc2)c1C(=O)N[C@@H]1C(=O)N2[C@@H](C(=O)O)C(C)(C)S[C@@H]12` the Potency [2] was 1050 nM (active), the Potency [7] was 1320 nM (active) and the Potency [3] was “inactive”. The Potency [5] was “inactive”.

For `OC[C@H]1OC(O)C[C@@H](O)[C@H]1O` (stereo not given in full), the Potency [1] was “inactive”, the Potency [7] was “inactive” and the Potency [3] was “inactive”. The Potency [4] was “inactive”, the Potency [5] was “inactive” and the activity (max response) [8] was 7.09%. The Potency [6] was “inactive”.

With `COc1cc(OC)c(C=CS(=O)(=O)Cc2ccc(OC)c(NCC(=O)O)c2)c(OC)c1` the Potency [1] was 264 nM (active), the Potency [2] was 166 nM (active) and the Potency [4] was 209 nM (active). The Potency [5] was 118 nM (active).

With `CC[C@H](CC[C@@H](C)[C@H]1CC[C@H]2[C@@H]3CC=C4C[C@@H](O)CC[C@]4(C)[C@@H]3CC[C@]12C)C(C)C` the Potency [2] was “inactive”, the Potency [7] was “inactive” and the Potency [4] was “inactive”. The Potency [5] was “inactive”.

In the case of `CNC(=O)c1ccc(Nc2cc(Nc3ccccc3S(=O)(=O)C(C)C)c3cc[nH]c3n2)nc1`, the Potency [1] is reported as 2350 nM (active), the Potency [7] is reported as 1870 nM (active) and the Potency [4] is reported as 1480 nM (active). The Potency [5] was 1050 nM (active).

For `COc1nccc(-c2c(-c3ccc(F)cc3)ncn2C2CCNCC2)n1`, the Potency [1] was “inactive”, the Potency [2] was “inactive” and the Potency [7] was “inactive”. For the same molecule, the Potency [3] was “inactive”, the activity (max response) [8] was -17.6% and the Potency [6] was “inactive”.

With `CC1=C(C)C(=O)C(C(CCCCCC(=O)O)c2ccccc2)=C(C)C1=O` (stereo not given) the Potency [1] was “inactive”, the Potency [7] was 8330 nM (active) and the activity (max response) [8] was 0.763% and -13.4%. The Potency [6] was “inactive”.

For `CCNC(=O)CCCC=CC[C@@H]1[C@H](C=CC(O)CCc2ccccc2)[C@@H](O)C[C@@H]1O` (stereo not given in full), the Potency [1] was “inactive”, the Potency [7] was “inactive” and the Potency [3] was “inactive”. The Potency [4] was “inactive” and the Potency [5] was “inactive”.

For `CCC(=C(c1ccc(O)cc1)c1ccc(OCCNC)cc1)c1ccccc1`, the Potency [1] was 4180 nM (active), the Potency [3] was 13200 nM (active) and the Potency [4] was 7430 nM (active).

With `Cc1ccc(N(CC2=NCCN2)c2cccc(O)c2)cc1` the Potency [1] was “inactive”, the Potency [7] was “inactive” and the Potency [4] was “inactive”. The Potency [8] was 23.1 µM (active) and 25.1 µM (active) and the Potency [6] was “inactive”.

In the case of `CCOC1OC(=O)C[C@H]1NC(=O)[C@@H]1CCCN1C(=O)[C@@H](NC(=O)c1ccc(N)c(Cl)c1)C(C)(C)C` (stereo not given in full), the Potency [2] is reported as 3320 nM (active), the Potency [7] is reported as 1870 nM (active) and the Potency [3] is reported as “inactive”. The Potency [4] was “inactive”.

For `Cc1nc(Nc2ncc(C(=O)Nc3c(C)cccc3Cl)s2)cc(N2CCN(CCO)CC2)n1`, the Potency [1] was 1870 nM (active), the Potency [8] was 1.84 µM (active) and 1.41 µM (active) and the Potency [6] was 20.6 µM (active) and 25.1 µM (active).
